Drawing on the antibiotic and cytotoxicity screens of Wong et al. (2023), this text covers cytotoxicity call for 64 molecules.

Screen size: about 39,000 compounds; about 3,300 (8.5%) were called active. This excerpt belongs to a sample that is enriched for actives.

The assay deals with HepG2. Put plainly: cytotoxicity call (relative viability < 0.9). To be noted: 10 µM.
`C[C@@H]1CN([C@@H](C)CO)C(=O)c2cc(NC(=O)c3ccccc3)ccc2O[C@@H](C)CCCCO[C@H]1CN(C)Cc1ccccc1`: the cytotoxicity call was “inactive”.
Turning to `Cc1noc(C)c1NC(=O)Nc1ccc2c(c1)C(=O)N([C@@H](C)CO)C[C@@H](C)[C@H](CN(C)Cc1ccc(Cl)c(Cl)c1)OCCCC[C@@H](C)O2`, the cytotoxicity call is “active”.
The result for `C[C@@H]1CCCCO[C@H](CN(C)S(=O)(=O)c2cccs2)[C@@H](C)CN([C@H](C)CO)C(=O)c2cc(NC(=O)Nc3ccccc3)ccc2O1` reads “inactive”.
The result for `CC1(C)OC(=O)C2(C(=O)O1)[C@@H](c1ccc(-c3ccc(C(F)(F)F)cc3)cc1)CC(=O)C[C@H]2c1ccccc1` reads “inactive”.
The result for `C[C@@H]1CN([C@@H](C)CO)C(=O)Cc2cc(NS(=O)(=O)c3ccccc3)ccc2O[C@@H]1CN(C)Cc1ccc(Oc2ccccc2)cc1` reads “active”; that for `COc1ccc(NC(=O)Nc2ccc3c(c2)C(=O)N([C@@H](C)CO)C[C@H](C)[C@H](CN(C)Cc2ccc(C(F)(F)F)cc2)OCCCC[C@@H](C)O3)cc1`, “inactive”; that for `COCC1=C(C(=O)OC(C)OC(=O)OC(C)C)N2C(=O)C(NC(=O)C(=NOC)c3csc(N)n3)C2SC1` (centres undefined), “inactive”.
In the case of `CO[C@H]1CN(C)C(=O)c2cc(NS(C)(=O)=O)ccc2OC[C@H](C)N(S(C)(=O)=O)C[C@@H]1C`, the cytotoxicity call was “inactive”.
The result for `CCCN(C)C[C@H]1OCCCC[C@@H](C)Oc2ccc(NC(=O)Nc3ccc(C(F)(F)F)cc3)cc2C(=O)N([C@H](C)CO)C[C@H]1C` reads “inactive”; that for `C[C@@H]1CN([C@H](C)CO)S(=O)(=O)c2ccc(C#Cc3ccc(F)cc3)cc2O[C@@H]1CN(C)CC1CC1`, “inactive”; that for `C[C@@H]1CN([C@@H](C)CO)C(=O)Cc2cc(NS(=O)(=O)c3cn(C)cn3)ccc2O[C@H]1CN(C)C(=O)Nc1ccc(F)cc1`, “inactive”.
Consider `CNC(=O)c1cnc2n1CCN(Cc1nccn1C)C2`, for which the cytotoxicity call is “inactive”.
The value for `CC(=O)N1Cc2cc(C(=O)NCC(F)(F)F)nc(-c3cccc(-c4cc5ccccc5o4)c3)c2[C@H]1CCO` was “inactive”; that for `C[C@H]1CN([C@@H](C)CO)C(=O)c2cc(NC(=O)Nc3cccc4ccccc34)ccc2O[C@H]1CN(C)S(=O)(=O)c1cccs1` was “inactive”.
`Nc1cccc2c(=O)[nH][nH]c(=O)c12`: the cytotoxicity call was “inactive”.
The result for `C[C@H]1CCCCO[C@H](CN(C)Cc2ccc(Cl)c(Cl)c2)[C@@H](C)CN([C@@H](C)CO)C(=O)c2cc(NC(=O)Nc3ccc(C(F)(F)F)cc3)ccc2O1` reads “inactive”.
The value for `C[C@@H]1CN([C@H](C)CO)C(=O)c2cc(NS(=O)(=O)c3ccc(Cl)cc3)ccc2O[C@@H](C)CCCCO[C@H]1CN(C)C(=O)C1CCCCC1` was “active”.
The result for `COc1ccc(CN(C)C[C@H]2OCCCC[C@H](C)Oc3ccc(NC(=O)Nc4cccc5ccccc45)cc3C(=O)N([C@@H](C)CO)C[C@@H]2C)cc1` reads “inactive”; that for `C[C@@H]1CN([C@@H](C)CO)C(=O)c2cccc(NC(=O)C3CCOCC3)c2O[C@H]1CN(C)Cc1ccccc1`, “inactive”.
`C[C@@H]1CN([C@@H](C)CO)C(=O)c2cc(NC(=O)Nc3ccc(F)cc3)ccc2O[C@H]1CN(C)Cc1ccc(Cl)c(Cl)c1`: the cytotoxicity call is “inactive”.
The result for `C[C@H](CO)N1C[C@H](C)[C@H](CN(C)Cc2ccc(Cl)c(Cl)c2)OCCCC[C@H](C)Oc2ccc(NC(=O)NC3CCCCC3)cc2C1=O` reads “active”; that for `C[C@@H]1CCCCO[C@@H](CN(C)Cc2ccncc2)[C@@H](C)CN([C@@H](C)CO)C(=O)c2cc(NC(=O)C3CCCCC3)ccc2O1`, “inactive”.
The result for `C[C@@H]1CCCCO[C@H](CN(C)C(=O)Nc2cccc3ccccc23)[C@H](C)CN([C@@H](C)CO)C(=O)c2cc(NC(=O)Nc3ccc4c(c3)OCO4)ccc2O1` reads “inactive”.
The result for `C[C@H](CO)N1C[C@H](C)[C@@H](CN(C)Cc2ccc(Cl)c(Cl)c2)OCCCC[C@H](C)Oc2ccc(NS(=O)(=O)c3ccc(Cl)cc3)cc2C1=O` reads “inactive”; that for `CCCNC(=O)N1C[C@]2(CCN(CC2)S(=O)(=O)c2cccc(c2)OC)c2c(n(c3cc(ccc23)OC)C)[C@H]1CO`, “inactive”.
With `COc1ccc(S(=O)(=O)Nc2ccc3c(c2)CC(=O)N([C@H](C)CO)C[C@H](C)[C@@H](CN(C)C)O3)cc1`, the cytotoxicity call is “inactive”.
The result for `C[C@@H]1CCCCO[C@H](CN(C)C(=O)Nc2ccc(F)cc2)[C@@H](C)CN([C@@H](C)CO)C(=O)c2cc(NS(=O)(=O)c3ccc(Cl)cc3)ccc2O1` reads “active”; that for `CN(C)c1cc(NC(=O)CNC(C)(C)C)c(O)c2c1C[C@H]1C[C@H]3[C@H](N(C)C)C(=O)C(C(N)=O)=C(O)[C@@]3(O)C(=O)[C@H]1C2=O`, “inactive”.
The value for `COc1cc2c(cc1OC)C(=O)C(CC1CCN(Cc3ccccc3)CC1)C2.Cl` (centres undefined) was “inactive”; that for `COc1ccc(NC(=O)Nc2ccc3c(c2)C(=O)N([C@H](C)CO)C[C@H](C)[C@H](CN(C)S(=O)(=O)c2ccc(F)cc2)OCCCC[C@H](C)O3)cc1` was “inactive”.
The value for `COc1ccc(S(=O)(=O)Nc2ccc3c(c2)CC(=O)N([C@H](C)CO)C[C@H](C)[C@H](CN(C)Cc2ccc(Cl)c(Cl)c2)O3)cc1` was “active”; that for `COc1ccc([C@@H]([C@H](Cc2ccccc2)OC(C)=O)N2C[C@@H](CC(=O)N(C)C)[C@H]3[C@@H]([C@@H]2Cc2ccccc2)N(C)O[C@@H]3c2ccccc2)cc1` was “active”; that for `O=C(C[C@H]1C[C@H]2c3cc(NC(=O)Nc4ccc(C(F)(F)F)cc4)ccc3O[C@H]2[C@@H](CO)O1)NCCc1ccccc1` was “inactive”.
Take `C[C@@H]1CN([C@H](C)CO)C(=O)CCCn2cc(nn2)CO[C@@H]1CN(C)S(=O)(=O)c1ccc2c(c1)OCCCO2`: the cytotoxicity call is “inactive”.
The value for `CO[C@H]1CN(C)C(=O)c2ccc(NC(=O)Nc3ccc(Cl)cc3)cc2OC[C@@H](C)N(C(=O)Nc2c(C)noc2C)C[C@@H]1C` was “inactive”.
Take `C[C@@H]1CN([C@H](C)CO)C(=O)c2cc(NC(=O)Nc3ccc(C(F)(F)F)cc3)ccc2O[C@@H]1CN(C)Cc1ccc(C(=O)Nc2ccccc2N)cc1`: the cytotoxicity call was “active”.
The result for `C[C@H](CO)N1C[C@H](C)[C@@H](CN(C)Cc2ccc3c(c2)OCO3)OCc2ccccc2-c2c(n(C)c3ccccc23)C1=O` reads “inactive”; that for `C[C@]1(C(=O)NCc2ccccc2)c2ccccc2C(=O)N(Cc2ccccc2)[C@H]1c1ccc(COC(=O)NCCCCCC(=O)NO)cc1`, “inactive”.
The result for `COc1ccccc1CNC(=O)C[C@@H]1C[C@@H]2c3cc(NC(=O)c4ccc5c(c4)OCO5)ccc3O[C@@H]2[C@@H](CO)O1` reads “inactive”; that for `OC[C@@H]1CCCN1`, “inactive”.
`O=C(C[C@H]1CC[C@@H]2[C@H](COC[C@H](O)CN2S(=O)(=O)c2ccccc2)O1)NCCN1CCCCC1`: the cytotoxicity call is “inactive”.
Turning to `C[C@@H]1CN([C@@H](C)CO)C(=O)Cc2cc(NC(=O)C3CC3)ccc2O[C@H]1CN(C)Cc1ccc(Oc2ccccc2)cc1`, the cytotoxicity call is “inactive”.
The result for `COc1ccc(CN(C)C[C@H]2OCCCC[C@@H](C)Oc3ccc(NS(=O)(=O)c4ccc(Cl)cc4)cc3C(=O)N([C@H](C)CO)C[C@@H]2C)cc1` reads “inactive”; that for `C[C@H]1CCCCO[C@H](CN(C)Cc2ccc(Cl)c(Cl)c2)[C@@H](C)CN([C@@H](C)CO)C(=O)c2cc(NS(=O)(=O)c3ccccc3)ccc2O1`, “active”.
The value for `O/N=C/c1ccccc1C(F)(F)F` was “active”; that for `CN(C)C(=O)N[C@H]1CN(S(C)(=O)=O)[C@H]2CCCO[C@@H]12` was “inactive”.
The result for `C[C@@H]1CCCCO[C@@H](CN(C)C(=O)Nc2ccc3c(c2)OCO3)[C@H](C)CN([C@H](C)CO)C(=O)c2cc(NC(=O)c3ccncc3)ccc2O1` reads “inactive”.
For the molecule `C[C@@H]1CCCCO[C@H](CN(C)C(=O)Nc2ccc(C(F)(F)F)cc2)[C@H](C)CN([C@H](C)CO)C(=O)c2cc(NC(=O)Nc3ccccc3)ccc2O1`, the cytotoxicity call is “inactive”.
The result for `C[C@@H]1CCCCO[C@H](CN(C)Cc2ccccc2)[C@H](C)CN([C@@H](C)CO)C(=O)c2cc(NC(=O)CCC(F)(F)F)ccc2O1` reads “inactive”; that for `C[C@@H]1CN([C@H](C)CO)C(=O)c2cc(NC(=O)Nc3cccc4ccccc34)ccc2O[C@@H]1CN(C)S(=O)(=O)c1ccc(F)cc1`, “inactive”; that for `CCOC(=O)CCc1n[nH]c(=O)[nH]c1=O`, “inactive”.
The value for `Cc1noc(C)c1S(=O)(=O)Nc1cccc2c1O[C@H](CN(C)Cc1ccc(C(=O)O)cc1)[C@@H](C)CN([C@H](C)CO)C2=O` was “inactive”; that for `COc1ccc(NC(=O)Nc2cccc3c2O[C@@H](CN(C)Cc2ccc(Oc4ccccc4)cc2)[C@H](C)CN([C@H](C)CO)C3=O)cc1` was “inactive”.
The result for `CC(C)(C)[S@@](=O)N1Cc2cc(C(=O)N3CCc4ccccc4C3)nc(-c3cccc(-c4cccnc4)c3)c2[C@H]1CCO` reads “inactive”.
As for `Cc1ccc(S(=O)(=O)Nc2cccc3c2O[C@H](CN(C)S(=O)(=O)c2cccs2)[C@H](C)CN([C@H](C)CO)C3=O)cc1`, the cytotoxicity call was “inactive”.
As for `COC[C@@H]1c2nnn(C)c2CCN1S(=O)(=O)c1cn(C)cn1`, the cytotoxicity call was “inactive”.
In the case of `COc1cccc(C#Cc2ccc([C@H]3[C@H](CO)N4C(=O)CN(S(=O)(=O)c5ccccc5C)C[C@@H]34)cc2)c1`, the cytotoxicity call is “inactive”.
The value for `Brc1ccc(CSc2c[nH]c3ccccc23)cc1` was “active”; that for `COc1ccc(S(=O)(=O)Nc2ccc3c(c2)C(=O)N([C@H](C)CO)C[C@H](C)[C@H](CN(C)C(=O)c2ccccc2)OCCCC[C@H](C)O3)cc1` was “inactive”; that for `C[C@H]1CN([C@@H](C)CO)C(=O)Cc2cc(NC(=O)c3ccncc3)ccc2O[C@H]1CN(C)Cc1ccc(Oc2ccccc2)cc1` was “inactive”.
The value for `C[C@@H]1CCCCO[C@@H](CN(C)CC2CC2)[C@H](C)CN([C@@H](C)CO)C(=O)c2cc(NC(=O)Nc3ccc(F)cc3)ccc2O1` was “inactive”; that for `CCN(CC)CCNC(=O)COc1ccc(OC)cc1.Cl` was “inactive”; that for `CCCCC(CC)CN1CN(CC(CC)CCCC)CC(C)(N)C1` (centres undefined) was “active”.
The result for `COc1cccc(C#Cc2ccc3c(c2)O[C@@H](CN(C)C(=O)CN2CCOCC2)[C@H](C)CN([C@@H](C)CO)S3(=O)=O)c1` reads “inactive”.
